An excerpt weighted towards active compounds, which were near 1.3% of everything screened.
14-3-3 Bad PPI: disrupts binding of bovine 14-3-3 zeta to phospho-Bad peptide; P63103; TR-FRET 14-3-3zeta/Dy647-pBad peptide displacement, 1 h; inhibition, % at 21.7 µM; 220,000 tested, 0.71% active; AID 781;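 active = inhibition above about 70%, limit read from the data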;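 also: 0% = full 14-3-3 plus peptide FRET controls and 100% = background without 14-3-3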
UBC9 SUMO inh: blocks human SUMOylation mediated by UBC9. HTRF SUMOylation assay, SAE1/SAE2 + UBC9, in vitro. P63279. inhibition, % at 35 µM. 290,000 tested, 0.36% active; in the data active = inhibition above about 50%, passing the limit was not always enough; inconclusive = no clear call, values can overlap the other calls
eIF4E 4G PPI: inhibitors of eIF4E and eIF4G interaction in translation initiation; inhibition, % at 21.7 µM; TR-FRET eIF4E-eIF4GI(517-606) binding, 2 h; P63073+Q04637; 220,000 tested, 0.37% active;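 also: 0% = full FRET control wells and 100% = background wells lacking eIF4GI fragment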
Target sequence (P63073 whole entry, looked up, the tested form may be a part): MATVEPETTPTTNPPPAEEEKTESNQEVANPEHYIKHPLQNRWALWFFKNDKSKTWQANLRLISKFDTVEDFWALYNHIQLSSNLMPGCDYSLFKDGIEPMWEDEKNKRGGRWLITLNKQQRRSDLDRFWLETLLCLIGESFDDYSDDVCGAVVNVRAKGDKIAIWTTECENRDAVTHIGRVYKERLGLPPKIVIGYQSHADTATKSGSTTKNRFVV
Target sequence (Q04637 whole entry, looked up, the tested form may be a part): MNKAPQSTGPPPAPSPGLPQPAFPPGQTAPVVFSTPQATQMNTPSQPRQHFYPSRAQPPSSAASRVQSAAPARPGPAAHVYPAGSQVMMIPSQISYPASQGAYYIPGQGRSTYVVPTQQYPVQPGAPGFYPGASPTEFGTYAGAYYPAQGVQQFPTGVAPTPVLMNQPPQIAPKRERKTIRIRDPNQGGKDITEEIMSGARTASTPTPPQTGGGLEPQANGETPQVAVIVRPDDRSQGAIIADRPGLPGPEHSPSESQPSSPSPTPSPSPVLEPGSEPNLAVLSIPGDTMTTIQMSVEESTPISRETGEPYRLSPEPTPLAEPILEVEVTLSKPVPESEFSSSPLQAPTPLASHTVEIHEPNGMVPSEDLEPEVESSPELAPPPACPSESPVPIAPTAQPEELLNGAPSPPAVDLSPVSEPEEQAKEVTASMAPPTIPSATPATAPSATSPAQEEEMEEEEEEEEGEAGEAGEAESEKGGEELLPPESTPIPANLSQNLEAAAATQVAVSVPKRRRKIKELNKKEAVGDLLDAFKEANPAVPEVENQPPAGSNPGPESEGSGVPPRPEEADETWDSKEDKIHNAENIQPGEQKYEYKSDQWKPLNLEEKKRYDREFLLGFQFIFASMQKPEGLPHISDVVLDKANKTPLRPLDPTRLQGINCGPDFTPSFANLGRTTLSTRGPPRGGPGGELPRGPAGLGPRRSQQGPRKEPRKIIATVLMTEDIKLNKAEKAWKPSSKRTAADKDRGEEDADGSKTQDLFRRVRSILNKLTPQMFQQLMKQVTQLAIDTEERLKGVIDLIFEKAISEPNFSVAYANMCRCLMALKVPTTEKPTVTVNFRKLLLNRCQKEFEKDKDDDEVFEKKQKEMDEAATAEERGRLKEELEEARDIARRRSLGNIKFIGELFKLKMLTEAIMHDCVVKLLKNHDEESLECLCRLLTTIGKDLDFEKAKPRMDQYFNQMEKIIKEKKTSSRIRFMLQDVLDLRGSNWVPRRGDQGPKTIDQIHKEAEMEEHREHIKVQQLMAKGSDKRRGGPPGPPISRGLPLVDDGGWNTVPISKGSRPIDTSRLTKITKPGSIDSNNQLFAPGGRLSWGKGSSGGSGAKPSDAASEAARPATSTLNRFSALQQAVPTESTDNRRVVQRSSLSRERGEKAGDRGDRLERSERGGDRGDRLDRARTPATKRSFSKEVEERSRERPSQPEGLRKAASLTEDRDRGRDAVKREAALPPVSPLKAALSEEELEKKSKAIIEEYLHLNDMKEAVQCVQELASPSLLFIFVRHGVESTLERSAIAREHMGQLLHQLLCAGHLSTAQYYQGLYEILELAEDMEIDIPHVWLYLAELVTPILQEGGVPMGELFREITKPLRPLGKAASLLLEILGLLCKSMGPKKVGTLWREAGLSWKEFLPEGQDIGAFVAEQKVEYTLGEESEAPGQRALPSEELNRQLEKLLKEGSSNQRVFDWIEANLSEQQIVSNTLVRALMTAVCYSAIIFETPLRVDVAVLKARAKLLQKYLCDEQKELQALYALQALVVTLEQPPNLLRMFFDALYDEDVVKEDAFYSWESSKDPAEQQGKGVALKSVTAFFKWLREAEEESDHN
p47phox inh: inhibitors of human p47phox binding; inhibition, % at 24.7 µM; p47phox/p22phox peptide binding, fluorescence polarization, 2 h; 220,000 tested, 0.53% active; P14598; AID 1274;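 also: 0% = p47phox with labelled peptide and 100% = labelled peptide alone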
Active calls of the source: *; ? = inconclusive; / = no result given; + = active, no number; ! = repeats disagree; [ ] = another dose, or the depositor's remark.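 The calls were made as follows, unless noted: active = inhibition above about 30% (limit read from the data); inactive = the rest.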

SMILES	14-3-3 Bad PPI	UBC9 SUMO inh	eIF4E 4G PPI	p47phox inh
Cn1c2ccccc2c(=O)c2c(=O)n(-c3ccccc3)c(C3CCCCC3)nc21	0	-15	13	-3
CC(=O)/C(C#N)=C1\NC(=O)C(Cc2ccccc2Cl)S1 (configuration not stated)	74*	5	6	-11
CC(=O)c1ccc(OCC(=O)N2CCN(S(=O)(=O)c3ccc(C)cc3C)CC2)cc1	/	4	/	/
CCN=C(N/N=C/c1ccc([N+](=O)[O-])cc1)SC	65	6	31*[fluorescence artefact?]	-5
CCCC1C2C(=O)N(c3ccc(OC)cc3)C(=O)C2ON1c1ccccc1 (configuration not stated)	90*	13	-24	3
COc1ccccc1N(CC(=O)NC(C)(C)C)S(=O)(=O)c1cccs1	18	-1	-4	-3
Cc1ccc(C(NC(=O)N2CCOCC2)=C(Cl)Cl)cc1F	-2	8	3	42*
COc1ccc(C(=O)c2sc3nc(-c4ccccc4)ccc3c2N)cc1OC	84*[fluorescence artefact?]	28	2	30*
COc1ccc2c(c1OC)C(=O)N1C2SC(C)(C)[C@H]1C(=O)NCC(C)C (some centres not stated)	/	13	/	/
Nc1ccc2nn(-c3ccccc3)nc2c1	-3	66*	11	1
C#CCn1cc(/C=N/NC(=O)COc2cccc3cccnc23)c2ccccc21	92*[fluorescence artefact?]	17	11	29
COCc1cc(=O)[nH]c2cc(NC(=O)C(C)(C)CCl)c(C)cc12	6	4	-5	-5
Cc1cccn2c(=O)c(/C=N/O)c(Nc3ccccc3F)nc12	87*	47	-8	-4
C#CCOCCOCCOCCNc1nc(N2CCN(C(=O)[C@H](CCCCN)n3cc([C@@H](N)CO)nn3)CC2)nc(N2CCN(C(=O)[C@H](Cc3cc4ccccc4[nH]3)n3cc([C@@H](N)Cc4ccc(O)cc4)nn3)CC2)n1	30	-1	0	39*
CC(=O)OCCCNc1cc(Sc2nc3ccccc3s2)c2nonc2c1[N+](=O)[O-]	1	92*	-44	-19
COCCn1c(C)cc(C2=NNC(=Nc3ccc(Cl)cc3Cl)SC2)c1C	72*	-14	-10	-38
COc1ccc(Nc2ncnc3c2oc2ccccc23)cc1	67	18	4	-1
COc1c(S(=O)(=O)NCCCN2CCOCC2)ccc(Cl)c1Cl	-10	16	86*	-3
CN(CCO)c1nc(N)c2c(N)nc3c(c2c1C#N)CC(=O)N3C1CCCC1	-11	101*	3	-8
O=C(CN1CCOCC1)n1c2c(c3ccccc31)CCCC2	-2	6	0	3
CCCC(=O)C1=C(O)C(C(=O)OC)C(C)(C)CC1=Nc1ccncc1 (configuration not stated)	1	9	-8	-4
Cc1cc2oc(=O)cc(Cn3ccnc3)c2cc1Cl	/	-1	/	/
Cc1ccc(C)c(NC(=O)CSc2nnc(-c3ccncc3)n2N)c1	-8	21	-27	34*
CSC(=NC#N)N1CCN(c2ccccc2)CC1	7	-12	3	-3
O=C(c1ccccc1F)N1CCN(CC2CC3C=CC2C3)CC1 (configuration not stated)	81*	-24	20	0
SMILES	14-3-3 Bad PPI	UBC9 SUMO inh	eIF4E 4G PPI	p47phox inh
Cc1ccc(NC(=O)Nc2nnc(-c3ccncc3)s2)cc1C	54	73*	20	8
CCc1cc2ccc(C)cc2nc1SCC(=O)Nc1c[nH]c(=O)[nH]c1=O	13	35	4	-2
COc1ccc(CN(CC(=O)NC2CCCC2)C(=O)CCC(=O)Nc2nccs2)cc1	/	0	/	/
O=C(c1ccccc1)c1ccccc1N/C=C/c1nnnn1-c1ccccc1	-1	3	-8	-9
COc1cc(Cl)cc(NC(=O)CCN2CCN(C)CC2)c1	77*	-9	6	4
O=C(Oc1ccc(=O)n(-c2ccccc2)n1)c1ccc(Cl)cc1	48	-26	7	-15
Cc1cc(C)n(-c2nnc3n2N=C(c2ccccc2)CS3)n1	4	25	42*	0
S=C(Nc1ccccn1)NC1CCCCC1	-2	29	94*	4
Cc1oc2c(c(C)cc3oc(=O)c(CC(=O)NCC(=O)NCC(=O)NCC(C)O)c(C)c32)c1C (configuration not stated)	/	60*	/	/
CC/C(=C(\c1ccc(O)cc1)c1ccc(OCCN(C)C)cc1)c1ccccc1	18	-19	20	25
CC1CCN(S(=O)(=O)c2cn(CC(=O)N3CCN(c4cccc(C(F)(F)F)c4)CC3)cn2)CC1	/	-18	/	/
CCCn1c(SC(C)C(=O)O)nc2ccccc21 (configuration not stated)	83*	11	-1	11
CCCCN(CC)S(=O)(=O)c1ccc(C(=O)N(CCCN(C)C)c2nc3cc(C)cc(C)c3s2)cc1	13	0	10	36*
CC(=O)/C(=N/Nc1ccccc1[N+](=O)[O-])N1CCCc2ccccc21	-2	-8	-2	0
CCOC(=O)/C(C#N)=C\N(C)C	10	30	-1	40*
COc1ccc(OCC(=O)N/N=C/c2ccsc2)cc1	13	11	-3	74*
CS(=O)(=O)c1cc([N+](=O)[O-])c(Sc2nc3ccccc3[nH]2)c([N+](=O)[O-])c1	87*	16	-6	1
CCN1CCN(Cc2ccc(NC(=O)c3ccc(C)c(NC(=O)c4nccn4C)c3)cc2C(F)(F)F)CC1	-3	24	-10	2
O=[N+]([O-])c1ccc(-c2ccc(/C=N/Nc3nc(N4CCCC4)nc(N4CCCC4)n3)o2)cc1	0	13	0	-4
CCN(CC)S(=O)(=O)c1ccc(S(=O)(=O)NCC2CCCO2)cc1 (configuration not stated)	/	-1	/	/
O=C(CSCC(=O)Nc1ccc2ccccc2c1)NCc1ccccc1	-2	-1	37*	-2
COc1ccc2nc(NC(=O)Nc3cccc4ccccc34)sc2c1	-13	34	0	-13
Cn1c(-c2ccc(C=O)s2)nc2ccccc21	5	56*	2	-10
Nc1ccc2nc3c(=O)n(CCc4ccccc4)c(=O)[nH]c3nc2c1	-14	68*	-2	-13
O=C(O)CCc1nn2cc(-c3ccccc3)nc2[nH]c1=O	0	36	1	-15
SMILES	14-3-3 Bad PPI	UBC9 SUMO inh	eIF4E 4G PPI	p47phox inh
CC(C)=CCc1c(O)ccc2c1OC(c1ccc(O)c(O)c1)CC2=O (configuration not stated)	3	3	3	-26
CC1=C(C#N)c2nc(N)c(C#N)c(C)c2/C1=C\c1ccc(-c2ccccc2C(=O)O)o1	56	40	12	37*
CCOC(=O)N1CCN(Cc2nnc(-c3ccccc3C)o2)CC1	/	1	/	/
CCN(C(=S)Nc1cccnc1)c1cccc2ccccc12	-13	100*	1	-13
CN(CCCNC(=O)CSc1cc(=O)n(C)c2ccc(Cl)cc12)Cc1ccccc1	-4	26	-2	2
C=CCC1(O)CC(c2ccco2)NC(c2ccco2)C1CCC (configuration not stated)	79*	20	2	4
CC(=O)N1CCc2cc(S(=O)(=O)CCC(=O)N3CCN(C(=O)c4ccco4)CC3)ccc21	3	5	8	-15
